In the library only some 0.9% were active in any assay of this set; here they are far more common.
gsp antag: qHTS for Antagonists of gsp, the Etiologic Mutation Responsible for Fibrous Dysplasia/McCune-Albright Syndrome: qHTS | Potency, µM (titrated, usually from 76.9 µM), inactives show top-dose activity change, negative = inhibition, actives largely listed as inhibitors | actives 0.4% (n = 340,000) | gsp-mutant cells, cAMP HTRF, 30 min | AID 624288, 2012; calls by dose curve; cell line not stated here;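 further: intracellular cAMP measured with PDE inhibitor Ro 20-1724 present during compound exposure; potency means the concentration at half of the fitted maximal effect; on the % scale 0 is the no-effect control and ±100 the full control effect; nearly all actives have a fitted effect of over 65% in size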
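G418-selected cells were plated in DMEM/10% FBS for 16-24 h at 37C, then treated with compounds plus the PDE inhibitor […] (300 uM solution added) for 30 min at 37C. Intracellular cAMP was measured by HTRF after 30 min lysis at room temperature.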
gsp ag: qHTS for Agonist of gsp, the Etiologic Mutation Responsible for Fibrous Dysplasia/McCune-Albright Syndrome: qHTS. gsp mutant cells, cAMP HTRF, 30 min. Potency, µM (series often up to 76.9 µM), without a hit: top-dose activation (cAMP increase), most hits filed as activators. actives 0.13% (n = 340,000); active means well fitted activation curve with a large enough effect; inconclusive means small, poorly fitted or top-dose-only effect, or another doubt; inactive means no such curve, though single readings can be large or run the other way; cell line not stated here;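 further: phosphodiesterase inhibitor Ro 20-1724 added with compounds to block cAMP breakdown; potency means the concentration at half of the fitted maximal effect; nearly all actives have a fitted effect of over 60% in size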
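Cells in DMEM/10% FBS with G418 were pretreated with compounds in DMSO plus […] (300 uM stock) for 30 min at 37C. cAMP was measured by HTRF (cAMP-d2 plus anti-cAMP antibody-K) after 30 min at room temperature.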
RXFP1 ag: qHTS Assay for Agonists of the Relaxin Receptor RXFP1; Relaxin receptor 1 (Homo sapiens), Q9HBX9; HEK293T-RXFP1 cAMP TR-FRET, 30 min; response scale: percent of porcine relaxin response, buffer zero; Potency, µM (doses to about 57.5 µM), inactives show at the highest dose activation, most hits filed as activators; actives 0.3% (n = 370,000); active means well fitted activation curve with a large enough effect; inconclusive means small, poorly fitted or top-dose-only effect; further: potency means the concentration at half of the fitted maximal effect; on the % scale 0 is the no-effect control and ±100 the full control effect; nearly all actives have a fitted effect of over 60% in size
Target sequence (Q9HBX9 whole entry, looked up): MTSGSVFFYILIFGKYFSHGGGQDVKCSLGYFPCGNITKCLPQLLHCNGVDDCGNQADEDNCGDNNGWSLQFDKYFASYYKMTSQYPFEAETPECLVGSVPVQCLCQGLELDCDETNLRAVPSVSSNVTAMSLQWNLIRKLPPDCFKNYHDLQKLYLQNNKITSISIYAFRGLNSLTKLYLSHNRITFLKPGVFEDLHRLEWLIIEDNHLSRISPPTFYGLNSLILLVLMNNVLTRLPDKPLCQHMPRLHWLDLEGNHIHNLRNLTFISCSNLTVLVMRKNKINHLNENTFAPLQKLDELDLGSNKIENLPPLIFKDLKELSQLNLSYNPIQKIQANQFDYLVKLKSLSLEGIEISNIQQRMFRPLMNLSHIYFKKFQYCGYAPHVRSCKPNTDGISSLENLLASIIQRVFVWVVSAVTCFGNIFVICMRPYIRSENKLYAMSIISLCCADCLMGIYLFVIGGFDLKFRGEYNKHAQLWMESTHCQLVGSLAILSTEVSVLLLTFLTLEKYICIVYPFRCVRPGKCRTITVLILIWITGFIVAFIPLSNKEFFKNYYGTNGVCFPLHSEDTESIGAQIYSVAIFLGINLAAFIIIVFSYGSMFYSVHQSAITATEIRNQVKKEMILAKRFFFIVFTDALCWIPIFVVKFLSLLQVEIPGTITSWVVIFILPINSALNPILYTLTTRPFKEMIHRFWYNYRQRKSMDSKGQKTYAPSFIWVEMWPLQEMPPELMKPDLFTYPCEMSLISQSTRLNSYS
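HEK293T cells stably expressing RXFP1 were pretreated with the PDE4 inhibitor Ro 20174, exposed to compounds for 30 min at 37C, lysed, and cAMP was read by TR-FRET. Data normalized to buffer (basal) and 29 nM porcine relaxin (100%).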
RXFP1 antag: qHTS Assay for Antagonists of the Relaxin Receptor RXFP1 | Relaxin receptor 1 (Homo sapiens), Q9HBX9 | HEK293-RXFP1, relaxin-stimulated cAMP HTRF, 30 min; active compounds read low | activity change, negative = inhibition, % at 57.5 µM | actives 0.59% (n = 350,000) | AID 1259400, 2018;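 active means activity change of -60% or lower, but not beyond a set lower limit; inconclusive means change between -60% and -40%, or beyond the set limit; inactive means change above -40%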; further: on the % scale 0 is the no-effect control and ±100 the full control effect
An asterisk follows results filed as active; ? = inconclusive; nt = no result given; [ ] = another dose, or the depositor's remark.

SMILES	gsp antag	gsp ag	RXFP1 ag	RXFP1 antag
Cn1cccc1/C=C1/C(=O)NC(=S)N(Cc2ccc(F)cc2)C1=O	-24.7%	-5.3%[15.4 µM]	6.0%	-68.7*
CSc1ccc(CN2CCN(C(=O)COc3ccc(C)cc3)CC2)cc1	0.2%	3.16µM*	1.9%	-11.5
CCc1ccc(CN2CCN(Cc3ccc(SC)cc3)CC2)cc1	6.7%	3.3%[15.4 µM]	-0.1%	-61.9*
CNC(=O)Oc1cc2c(cc1C(C)(C)C)CCC2	-1.9%	?	nt	-85.8*
O=C(Nc1ccc(Br)cc1)c1cc(Br)cc(Br)c1O	nt	nt	nt	-81.1*
C=CCc1cc(C=C2C(=O)N(C)C(=O)N(C)C2=O)cc(OCC)c1OCc1ccccc1	-12.1%	-18.8%	2.3%	-77.0*
O=c1[nH]c(=S)[nH]c(O)c1N=Nc1ccc2c(c1)OCCO2	-24.6%	0.9%[15.4 µM]	3.1%	-95.3*
O=[N+]([O-])c1ccc(C[n+]2c(-c3ccccc3)cc(-c3ccccc3)cc2-c2ccccc2)cc1	0.5%	-50.0%	-0.6%	nt
O=C(COc1ccc(S(=O)(=O)N2CCCCC2)cc1)N1CCN(Cc2ccccc2)CC1	-16.5%	31.6µM*	2.5%	4.5
CCN1CCCC1CNC(=O)C(O)(c1ccccc1)c1ccccc1 (stereo unspecified)	nt	nt	nt	5.5
COc1cccc(C(=O)CCN[C@@H](C)[C@H](O)c2ccccc2)c1	nt	nt	nt	20.4
c1ccc(CCCN2CCN(CCOC(c3ccccc3)c3ccccc3)CC2)cc1	-10.0%	nt	nt	nt
O=C1NC(=O)N(Cc2ccco2)C(=O)/C1=C/c1cccn1CCOc1ccccc1Cl	30.5%	-7.5%	-0.6%	-61.0*
O=C(CCl)c1ccc(Cl)cc1Cl	nt	nt	nt	2.8
Cn1c(O)c(N=Nc2cccc(S(=O)(=O)N3CCOCC3)c2)c(=O)n(C)c1=O	30.1%	?	10µM*	3.6
Cc1csc(=O)n1CCC(=O)OCC(=O)N(C)c1c(N)n(Cc2ccccc2)c(=O)[nH]c1=O	nt	-51.7%	nt	3.0
Fc1ccc(C(OCCN2CCN(CCCc3ccccc3)CC2)c2ccc(F)cc2)cc1	nt	nt	nt	-72.7*
COc1ccc(OC)c(CCNCc2c(C(=O)O)c(C)n(Cc3ccc(F)cc3Cl)c2C)c1	nt	nt	0.1%	-63.0*
Cc1ccccc1CN1C(=O)CN=C(c2ccccc2)c2cc(Cl)ccc21	nt	nt	0.5%	-95.5*
COc1cccc(CNC(=O)c2cccc(S(=O)(=O)N3CCN(C)CC3)c2)c1	6.3%	-63.8%	-0.8%	-17.9
O=c1[nH]c(=S)n(Cc2ccc(F)cc2)c(O)c1C=NCc1ccc2c(c1)OCO2	9.0%	?	25.1µM*	6.4
CCN(CC)c1ccc(/C=C2\C(=O)NC(=O)N(Cc3ccco3)C2=O)cc1	-21.3%	-36.9%	6.8%	-66.4*
O=c1oc2ccccc2c(O)c1[C@H]1c2ccc(O)cc2Oc2c1c(=O)oc1ccccc21	5.3%	20.5%	17.8µM*	-0.4
Clc1ccccc1N1CCNCC1	nt	nt	nt	9.2
O=C(c1ccc2c3c(cccc13)CC2)C1CCCN(CC2CC2)C1 (stereo unspecified)	14.4%	5.4%[15.4 µM]	3.9%	-62.7*
SMILES	gsp antag	gsp ag	RXFP1 ag	RXFP1 antag
O=C(O)c1ccc2c(c1)C1C(Cl)C(Sc3ccccc3[N+](=O)[O-])CC1C(c1cccc([N+](=O)[O-])c1)N2 (stereo unspecified)	-52.9%	-0.8%[15.4 µM]	-0.6%	-88.7*
Cc1nc2ccccc2c(=O)n1-c1ccc(Br)cn1	8.2%	2.6%[15.4 µM]	2.2%	1.1
CCO[C@H]1O[C@@H]2OC3(C)CC[C@H]4[C@H](C)CC[C@@H]([C@H]1C)[C@@]24OO3	nt	nt	nt	-21.3
Cn1cccc1/C=C1/C(=O)NC(=O)N(Cc2ccc(F)cc2)C1=O	-11.5%	-35.5%	-3.1%	-39.0
O=C(Nc1ccc(Br)cc1C(=O)c1ccccc1)c1ccccc1	nt	nt	1.0%	-35.6
COc1ccc(C(O)C(C)NC(C)C(O)c2ccc(OC)cc2)cc1 (stereo unspecified)	1.2%	25.5%	nt	-0.5
O=[N+]([O-])c1cc(Cl)c(O)c(-[n+]2c(-c3ccccc3)cc(-c3ccccc3)cc2-c2ccccc2)c1	12.6µM*	?	-0.1%	-4.8
CC(C)(C)NS(=O)(=O)c1ccc(OCC(=O)N2CCN(Cc3ccccc3)CC2)cc1	-0.8%	-4.4%[15.4 µM]	-0.5%	-4.6
CN1CCC(N(Cc2ccccc2)c2ccccc2)CC1	nt	nt	nt	-6.8
COc1cc(CC2(CCc3ccncc3)C(=O)NC(=O)NC2=O)cc(OC)c1OC	6.2%	4.4%	0.3%	-79.5*
Cc1ccc([C@H]2N[C@]3(CCCN(Cc4ccc(C(F)(F)F)cc4)C3=O)[C@H]3C(=O)N(Cc4ccccc4)C(=O)[C@@H]23)cc1	nt	?	nt	11.3
CCOc1ccc(-n2nc3c(=S)[nH]nc(C)c3c2C)cc1	10.6%	?	5.62µM*	-4.3
Cc1nc2ccccc2c(=O)n1/N=C/c1cc(Br)cc(Br)c1O	?	-0.7%	nt	-78.9*
Cc1cccc(C2=NCC(=O)N(CC(=O)NCc3ccco3)c3sc4c(c32)CCCC4)c1	?	-45.8%	-0.6%	-69.2*
CC(C)CC(=O)Nc1ccc(C(=O)Cn2c(=O)oc3ccccc32)cc1	-2.3%	?	0.6%	4.6
CN1/C(=C\C=C2C(=O)NC(=S)NC2=O)C(C)(C)c2ccccc21	50.1µM*	-129.9%	-4.8%	-13.5
O=C(NCC(c1ccco1)N1CCCC1)c1cccc(S(=O)(=O)N2CCc3ccccc32)c1 (stereo unspecified)	nt	-75.2%	nt	3.7
O=C(CBr)Nc1ccc(Cl)cc1C(=O)c1ccccc1F	nt	nt	nt	-27.2
COc1ccc(C(c2ccc(OC)cc2)C(Cl)(Cl)Cl)cc1	-21.9%	nt	0.7%	-93.5*
CCc1ccc(C2CCNCC2)cc1	nt	nt	nt	-6.3
O=c1c(C2CC(c3ccc(-c4ccc(Br)cc4)cc3)Cc3ccccc32)c(O)sc2ccccc12 (stereo unspecified)	nt	nt	nt	-72.2*
CCN(CC)c1ccc(/C=C2/C(=O)NC(=O)N(CC3CCCO3)C2=O)cc1 (stereo unspecified)	-25.0%	0.0%	-2.3%	17.5
C[C@]12CC[C@H]3[C@@H](CCC4=CC(=O)CC[C@@H]43)[C@@H]1CC[C@@H]2OC(=O)CCC1CCCCC1	nt	nt	nt	-10.6
CC1(C)OC(c2ccccc2)=C/C(=C/C=C2C(=O)NC(=S)NC2=O)O1	2.3%	-1.1%	7.6%	-3.6
COc1ccc(C(=O)C2CCCN(Cc3ccon3)C2)c(OC)c1 (stereo unspecified)	50.1µM*	4.4%	4.4%	0.9
O=C(O)c1cccc2c1NC(c1cccc([N+](=O)[O-])c1)C1CC(Sc3ccccc3[N+](=O)[O-])C(Cl)C21 (stereo unspecified)	?	-16.2%	2.2%	-4.1
Nc1ccccc1C(=O)OCC(O)CO (stereo unspecified)	nt	nt	nt	-3.5
C=CCc1cc(C=C2C(=O)NC(=O)NC2=O)cc(OC)c1OCc1ccc(C(=O)O)cc1	-22.6%	-1.3%	0.5%	-4.3

Screening results (PubChem BioAssay)
